Measurements taken from PubChem BioAssay (NCATS).
Records with an inconclusive call do not appear. The source made the active and inactive calls. The call rests on the fitted dose curve.

Experiment: Cell Viability - HepG2 (AID 433);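 further: potency for ATP loss meaning cytotoxicity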
Settings: qHTS
Description: NIH Chemical Genomics Center [NCGC]
NIH Molecular Libraries Screening Centers Network [MLSCN]
National Institutes of Environmental Health Sciences [NIEHS]
National Toxicology Program [NTP]
We have developed a 1536-well cell-based assay for quantitative high throughput screening (qHTS) against a number of cell lines to determine in vitro cytotoxicity of small molecules. This particular assay uses the HepG2 cell line which is derived from hepatocellular carcinoma.
NCGC Assay Protocol Summary:
The CellTiter-Glo luminescent cell viability assay (Promega) is a homogeneous method to measure the number of viable cells in culture. The end point readout of this assay is based on quantitation of intracellular ATP, an indicator of metabolic activity, using the luciferase reaction. Luciferase catalyzes the oxidation of beetle Luciferin to oxyluciferin and light in the presence of ATP. The luminescent signal is proportional to amount of ATP present.
Using the CellTiter-Glo luminescent cell viability assay, the amount of cellular ATP was measured in the HepG2 cell line with complete culture medium following compound treatment for 40 hours. The assay was performed in opaque white Kalypsys 1536-well plates. In the screen, tamoxifen and doxorubicin were used as positive controls. Library compounds were measured for their ability to cause acute toxicity in the cell line, as reflected by a decrease in intracellular ATP levels, in a concentration-dependent manner. Data were normalized to the controls for basal activity (DMSO only) and 100% inhibition (100 uM tamoxifen). AC50 values were determined from concentration-response data modeled with the standard Hill equation.
qHTS protocol fo CellTiter Glo HepG2 cellular assay
[Step] [Parameter] [Value] [Description]
1. Reagent; 5 uL; 1500 HepG2 cells/well
2. Time; 5 hr; 37 °C incubation
4. Controls; 23 nL; Tamoxifen 0.34 uM to 100 uM & Doxorubicin 0.02 nM to 100 uM
5. Time; 40 hr; 37 °C incubation
6. Reagent; 5 uL; CellTiter Glo reagent
7. Time; 20 min; Room Temperature
8. Detection; Luminescence; Viewlux plate reader
Keywords: cell viability, cytotoxicity, HepG2 cell line, luminescence, NTPHTS, NTPHTS_NCGC, NIEHS, EPA, DSSTox, MLSMR, MLSCN, NIH Roadmap, qHTS, NCGC
Potency means the concentration at half of the fitted maximal effect.

Question: With CN1C[C@H](C(=O)N[C@]2(C)O[C@@]3(O)[C@@H]4CCCN4C(=O)[C@H](Cc4ccccc4)N3C2=O)C=C2c3cccc4[nH]cc(c34)C[C@H]21 as the molecule, how does the Potency read?
Answer: > 92 µM (inactive)

Question: With O=P1(N(CCCl)CCCl)NCCCO1 (centres undefined) as the molecule, how does the Potency read?
Answer: > 92 µM (inactive)

Question: Which Potency does the source give for Oc1ccc(Cl)cc1 here?
Answer: > 92 µM (inactive)

Question: With C[C@]12CCC(=O)C=C1CC[C@@H]1[C@@H]2CC[C@@]2(C)[C@H]1CC[C@]2(C)O as the molecule, how does the Potency read?
Answer: > 92 µM (inactive)

Question: Which Potency does the source give for COC(=O)C(c1ccccc1)C1CCCCN1 (centres undefined) here?
Answer: > 92 µM (inactive)

Question: With C[C@]1(O)CC[C@H]2[C@@H]3CCC4=CC(=O)CC[C@]4(C)[C@@]3(F)[C@@H](O)C[C@@]21C as the molecule, how does the Potency read?
Answer: > 92 µM (inactive)

Question: For Nc1ccccc1C(=O)O, which Potency is on record?
Answer: > 92 µM (inactive)

Question: Which Potency does the source give for NCCc1ccc(O)cc1 here?
Answer: > 92 µM (inactive)

Question: Which Potency does the source give for CCCC(C)(COC(N)=O)COC(N)=O here?
Answer: > 92 µM (inactive)

Question: Which Potency does the source give for CCC(C)(C)c1ccc(O)cc1 here?
Answer: > 92 µM (inactive)

Question: With Nc1ccccc1 as the molecule, how does the Potency read?
Answer: > 92 µM (inactive)

Question: Which Potency does the source give for CC(C)NC(C)C here?
Answer: > 92 µM (inactive)

Question: With CC(C)c1cccc(C(C)C)c1O as the molecule, how does the Potency read?
Answer: > 92 µM (inactive)

Question: For O=C(O)CCCc1ccc(N(CCCl)CCCl)cc1, which Potency is on record?
Answer: > 92 µM (inactive)

Question: Which Potency does the source give for COP(=S)(OC)Oc1ccc(SC)c(C)c1 here?
Answer: > 92 µM (inactive)

Question: Which Potency does the source give for CCOC(=O)CC(SP(=S)(OC)OC)C(=O)OCC (centres undefined) here?
Answer: > 92 µM (inactive)

Question: With Clc1ccc(C(c2ccc(Cl)cc2)C(Cl)(Cl)Cl)cc1 as the molecule, how does the Potency read?
Answer: > 92 µM (inactive)

Question: With COc1cc(OC)c(OC)cc1C=O as the molecule, how does the Potency read?
Answer: > 92 µM (inactive)

Question: For C[C@]12CCC(=O)C=C1CC[C@@H]1[C@@H]2CC[C@]2(C)C(=O)CC[C@@H]12, which Potency is on record?
Answer: > 92 µM (inactive)
